# Measured values as given in ChEMBL document CHEMBL5724796, “Tm Shift (DSF) assay results for EUbOPEN Chemogenomics Library” (2024).
# Residues, ends and D or L forms follow the SMILES beside them.
# What was measured:
# Conditions in all cases: Compound concentration 20.0 uM
# [1] = target: Tyrosine-protein kinase ABL1 (Homo sapiens) (UniProt P00519)
# [2] = target: Bromodomain-containing protein 4 (Homo sapiens) (UniProt O60885)
# [3] = target: Cyclin-dependent kinase 2 (Homo sapiens) (UniProt P24941)
# [4] = target: Casein kinase I isoform delta (Homo sapiens) (UniProt P48730)
# [5] = target: Glycogen synthase kinase-3 beta (Homo sapiens) (UniProt P49841)
# [6] = target: Mitogen-activated protein kinase 1 (Homo sapiens) (UniProt P28482)
# [7] = target: T1, Aurora kinase A (Homo sapiens) (UniProt O14965)
# T1 sequence (whole entry): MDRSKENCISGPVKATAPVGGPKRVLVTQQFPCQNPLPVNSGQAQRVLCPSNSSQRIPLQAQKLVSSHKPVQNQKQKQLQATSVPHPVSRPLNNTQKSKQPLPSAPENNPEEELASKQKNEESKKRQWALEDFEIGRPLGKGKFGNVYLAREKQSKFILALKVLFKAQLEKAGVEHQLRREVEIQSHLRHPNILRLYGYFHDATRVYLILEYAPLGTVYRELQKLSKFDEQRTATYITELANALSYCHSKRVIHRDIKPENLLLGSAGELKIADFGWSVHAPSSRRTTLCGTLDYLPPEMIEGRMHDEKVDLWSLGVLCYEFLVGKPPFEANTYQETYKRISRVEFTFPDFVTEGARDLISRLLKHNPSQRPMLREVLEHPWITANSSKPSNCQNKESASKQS
# [8] = target: T2, Transcription intermediary factor 1-alpha (Homo sapiens) (UniProt O15164)
# T2 sequence (whole entry): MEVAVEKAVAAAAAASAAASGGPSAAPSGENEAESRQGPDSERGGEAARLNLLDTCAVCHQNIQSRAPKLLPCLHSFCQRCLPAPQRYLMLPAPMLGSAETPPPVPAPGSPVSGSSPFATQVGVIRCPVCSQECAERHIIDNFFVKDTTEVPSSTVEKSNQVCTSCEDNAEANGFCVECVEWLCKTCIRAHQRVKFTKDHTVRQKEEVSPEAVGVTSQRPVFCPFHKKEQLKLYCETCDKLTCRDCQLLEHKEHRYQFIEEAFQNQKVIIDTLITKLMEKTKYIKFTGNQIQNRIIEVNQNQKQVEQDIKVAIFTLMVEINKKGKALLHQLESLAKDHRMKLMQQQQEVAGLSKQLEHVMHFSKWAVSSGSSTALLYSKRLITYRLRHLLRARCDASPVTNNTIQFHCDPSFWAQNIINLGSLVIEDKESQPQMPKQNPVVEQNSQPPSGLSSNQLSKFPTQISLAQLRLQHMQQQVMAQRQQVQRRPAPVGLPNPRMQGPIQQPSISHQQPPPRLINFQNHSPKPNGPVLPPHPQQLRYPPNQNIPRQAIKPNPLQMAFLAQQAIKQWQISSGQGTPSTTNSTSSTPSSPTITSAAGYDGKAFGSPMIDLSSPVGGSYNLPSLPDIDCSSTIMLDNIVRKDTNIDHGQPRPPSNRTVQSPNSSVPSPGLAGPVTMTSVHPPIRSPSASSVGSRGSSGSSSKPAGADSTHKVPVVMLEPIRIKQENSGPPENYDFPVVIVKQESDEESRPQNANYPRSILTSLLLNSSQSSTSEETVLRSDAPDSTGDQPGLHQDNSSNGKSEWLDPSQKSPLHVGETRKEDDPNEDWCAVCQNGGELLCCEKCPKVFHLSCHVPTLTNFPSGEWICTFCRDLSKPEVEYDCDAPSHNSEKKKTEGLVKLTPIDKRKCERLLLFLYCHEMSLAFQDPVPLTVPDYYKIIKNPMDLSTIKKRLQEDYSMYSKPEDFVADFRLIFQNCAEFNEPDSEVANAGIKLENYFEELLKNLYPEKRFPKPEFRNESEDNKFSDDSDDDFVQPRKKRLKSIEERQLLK
# Glycogen synthase kinase-3 beta (Homo sapiens), sequence (P49841 whole entry, looked up): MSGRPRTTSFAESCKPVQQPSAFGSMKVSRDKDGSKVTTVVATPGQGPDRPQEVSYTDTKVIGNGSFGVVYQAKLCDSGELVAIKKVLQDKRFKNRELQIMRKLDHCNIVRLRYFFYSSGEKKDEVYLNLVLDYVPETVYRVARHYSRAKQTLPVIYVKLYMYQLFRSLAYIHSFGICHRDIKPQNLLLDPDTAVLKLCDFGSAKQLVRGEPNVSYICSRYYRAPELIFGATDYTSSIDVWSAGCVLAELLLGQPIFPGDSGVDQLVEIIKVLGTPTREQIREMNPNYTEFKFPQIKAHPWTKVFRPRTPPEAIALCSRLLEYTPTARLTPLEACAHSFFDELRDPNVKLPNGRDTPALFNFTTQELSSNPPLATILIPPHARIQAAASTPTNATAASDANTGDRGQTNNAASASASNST
# Tyrosine-protein kinase ABL1 (Homo sapiens), sequence (P00519 whole entry): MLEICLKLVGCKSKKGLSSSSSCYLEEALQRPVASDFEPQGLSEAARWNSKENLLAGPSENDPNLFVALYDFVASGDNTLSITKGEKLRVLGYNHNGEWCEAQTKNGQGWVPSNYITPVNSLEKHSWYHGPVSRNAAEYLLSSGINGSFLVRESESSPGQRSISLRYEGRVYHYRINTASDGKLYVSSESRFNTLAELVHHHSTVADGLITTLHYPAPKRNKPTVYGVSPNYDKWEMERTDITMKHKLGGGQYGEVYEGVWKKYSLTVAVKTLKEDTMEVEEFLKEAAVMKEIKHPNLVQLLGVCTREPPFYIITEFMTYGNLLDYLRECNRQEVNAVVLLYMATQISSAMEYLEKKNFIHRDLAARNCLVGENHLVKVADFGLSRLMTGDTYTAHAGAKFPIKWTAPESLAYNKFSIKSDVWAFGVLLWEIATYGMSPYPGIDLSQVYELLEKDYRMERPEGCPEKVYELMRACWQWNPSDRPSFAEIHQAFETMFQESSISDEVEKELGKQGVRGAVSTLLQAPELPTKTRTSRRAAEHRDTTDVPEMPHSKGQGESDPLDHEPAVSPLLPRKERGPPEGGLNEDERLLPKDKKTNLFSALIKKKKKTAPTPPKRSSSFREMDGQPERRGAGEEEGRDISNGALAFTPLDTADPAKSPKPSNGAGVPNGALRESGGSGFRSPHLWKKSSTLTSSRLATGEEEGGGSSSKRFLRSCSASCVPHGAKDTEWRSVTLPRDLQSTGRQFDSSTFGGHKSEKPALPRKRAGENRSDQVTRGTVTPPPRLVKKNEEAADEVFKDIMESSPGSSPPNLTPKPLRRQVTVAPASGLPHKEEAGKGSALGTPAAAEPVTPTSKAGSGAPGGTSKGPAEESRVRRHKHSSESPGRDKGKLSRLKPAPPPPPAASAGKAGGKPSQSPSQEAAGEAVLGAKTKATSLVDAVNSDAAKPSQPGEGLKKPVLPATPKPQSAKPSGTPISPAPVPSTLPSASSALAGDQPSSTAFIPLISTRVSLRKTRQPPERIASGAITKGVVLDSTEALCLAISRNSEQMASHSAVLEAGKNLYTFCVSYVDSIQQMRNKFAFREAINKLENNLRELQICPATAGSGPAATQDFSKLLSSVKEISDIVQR
# Mitogen-activated protein kinase 1 (Homo sapiens), sequence (P28482 whole entry): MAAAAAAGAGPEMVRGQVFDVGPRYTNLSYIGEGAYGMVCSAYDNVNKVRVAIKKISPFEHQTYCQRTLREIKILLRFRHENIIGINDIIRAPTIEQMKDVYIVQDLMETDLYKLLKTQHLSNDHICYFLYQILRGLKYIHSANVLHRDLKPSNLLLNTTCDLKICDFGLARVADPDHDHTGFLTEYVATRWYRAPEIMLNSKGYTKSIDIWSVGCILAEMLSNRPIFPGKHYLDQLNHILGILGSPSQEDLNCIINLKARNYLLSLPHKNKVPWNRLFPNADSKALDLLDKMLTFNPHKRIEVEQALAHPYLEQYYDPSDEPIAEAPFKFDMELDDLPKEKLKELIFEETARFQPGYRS
# Casein kinase I isoform delta (Homo sapiens), sequence (P48730 whole entry, looked up, canonical isoform): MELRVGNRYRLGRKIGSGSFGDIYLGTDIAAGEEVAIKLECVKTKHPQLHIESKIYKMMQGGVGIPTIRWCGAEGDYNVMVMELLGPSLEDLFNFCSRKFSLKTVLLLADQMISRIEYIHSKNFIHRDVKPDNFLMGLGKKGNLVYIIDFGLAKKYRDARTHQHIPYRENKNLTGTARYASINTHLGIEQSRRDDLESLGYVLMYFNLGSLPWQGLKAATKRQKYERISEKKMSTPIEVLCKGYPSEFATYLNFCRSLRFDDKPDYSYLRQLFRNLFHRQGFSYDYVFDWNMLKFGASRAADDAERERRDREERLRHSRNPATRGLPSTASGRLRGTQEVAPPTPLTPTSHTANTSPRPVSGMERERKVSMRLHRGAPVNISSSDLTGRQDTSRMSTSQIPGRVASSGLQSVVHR
Structure (SMILES),ΔTm [1] [°C],ΔTm [2] [°C],ΔTm [3] [°C],ΔTm [4] [°C],ΔTm [5] [°C],ΔTm [6] [°C],ΔTm [7] [°C],ΔTm [8] [°C]
COc1ncc(C)cc1CC[C@@](O)(CC(=O)O)C(=O)O,0.5,-1.94,0.22,-0.36,0.4,0.35,-1.39,-0.23
C[C@H](N)C(=O)N1C[C@H](CCCB(O)O)[C@](N)(C(=O)O)C1,0.03,-2.12,-0.11,-0.32,-0.3,0.12,-2.46,-0.11
Nc1ccc(-c2cccs2)cc1NC(=O)c1ccc2nc(N3CCNCC3)ccc2c1,3.35,-2.49,1.41,0.14,0.38,-0.25,-0.39,-0.74
CC(=O)NCC(=O)N1CCC[C@@H]1B(O)O,0.26,-0.72,1.18,-0.18,-0.78,0.14,-1.86,0.93
O=C(O)C1CCCN(CCC=C(c2ccccc2)c2ccccc2)C1 (stereo not drawn),0.13,-2.59,0,-0.19,-0.66,0.13,-2.34,-1.2
NC(=O)c1cccc(NC(=O)CCC(=O)NCCc2cn(CCNS(=O)(=O)c3cccc(C(=O)O)c3)nn2)c1,0.47,-2.59,-0.69,0.02,-1.06,-1.68,-2.28,-0.11
NS(=O)(=O)OC[C@H]1C[C@@H](Nc2ncncc2C(=O)c2ccn(Cc3cccc(Br)c3)n2)C[C@@H]1O,0.71,-2.22,0.03,0.64,1.22,0.37,-1.76,-1.07
CN1CCN(c2nc(-c3ccc(C(=O)NC4(C(=O)NCC#N)CCCCC4)cc3)cs2)CC1,0.26,-0.96,0.12,-0.06,-0.33,-1.88,-0.41,-0.66
CC(C)Oc1ccc2c(=O)[nH]c3sccc3c2c1,2.81,-1.93,0.87,1.82,0.89,0.11,-0.48,-0.42
C[C@@H]1OC(=O)NN=C1c1ccc(-c2ccc(F)cc2)c(C(F)(F)F)c1,-1.46,-3.44,-0.76,-0.33,-7.28,-0.02,-7.3,-0.48
CSCC[C@H](NC(=O)[C@H](CC(=O)O)NC(C)=O)C(=O)N[C@@H](CCC(N)=O)C(=O)N[C@H](C=O)CC(=O)O (Ac-DMQD-aldehyde),0.11,-1.14,-0.29,0.02,-0.48,-0.4,-1.16,-0.9
Cc1cc(/N=N/c2ccc(S(=O)(=O)NC3CCCC3)cc2)c(N)cc1O,0.4,7.29,4.93,1.1,4.28,2.73,0.42,2.48
COc1ccc(-c2c(-c3ccc(C#N)c(F)c3)nc(N3CCC(N)CC3)n(C)c2=O)cc1F,0.65,-3.53,0,0,-0.33,0.2,-2.24,-0.36
Nc1nc2cc(CC[C@H]3C[C@@H](n4ccc5c(N)ncnc54)[C@H](O)[C@@H]3O)ccc2cc1Br,2.92,-1.76,-4.38,4.13,-8.32,-17,-10,-0.53
CC(C)(C)c1ccc(S(=O)(=O)NCc2ccc(C(=O)Nc3cccnc3)cc2)cc1,0.45,-2.48,-0.13,-0.13,-1.45,0.7,-2.1,0.99
CC(=O)N[C@@H](Cc1ccc(O)cc1)C(=O)N[C@H](C(=O)N[C@@H](C)C(=O)N[C@@H](CC(=O)O)C(=O)CCl)C(C)C,0.08,-2.91,-0.27,0.22,-1.19,-0.01,-1.19,-1.17
C[C@]1(c2nc3c(C(N)=O)cccc3[nH]2)CCCN1,0.02,-2.57,-0.1,0.16,-0.63,-0.01,-1.66,1.28
N#Cc1ccc(-c2c3n(c4cccnc24)CCN(C2CC2)C3=O)cc1F,0.62,-3.17,0.14,-0.26,1.8,0.04,-2.3,0.73
CC1(C)c2cccc(C(=O)NO)c2CN1c1cnc(C(F)(F)F)cn1,0.41,-2.93,-2.1,0.64,0,0,-2.98,-1.07
CC(C)(C)NS(=O)(=O)c1ccc(NC(=O)[C@H](Cc2ccccc2)NC(=O)c2ccc(F)cc2)cc1,2.48,-1.97,0.06,0.21,2.59,-3.67,-0.32,-0.1
CC(C)N(C(=O)c1cc(F)ccc1Oc1cncnc1N1CC2(CCN(C[C@H]3CC[C@H](NS(C)(=O)=O)CC3)CC2)C1)C(C)C,0.57,-1.5,0.13,-0.36,-0.7,0.13,-2.37,0.16
Cc1cc(C(=O)CN2CCCCC2)c(C)n1-c1ccc(Cl)cc1,-0.03,-2.43,0.02,-0.16,-0.07,0.08,-1.42,-0.41
CCCN1CCN(c2ccc(C(=O)NC3(C(=O)NCC#N)CCCCC3)cc2)CC1,0.17,-1.33,0.57,0.09,-0.34,-0.16,-0.29,-0.56

Structure (SMILES),ΔTm [1] [°C],ΔTm [2] [°C],ΔTm [3] [°C],ΔTm [4] [°C],ΔTm [5] [°C],ΔTm [6] [°C],ΔTm [7] [°C],ΔTm [8] [°C]
NC(=O)C(CCCN=C(N)CCl)NC(=O)c1ccccc1 (stereo not drawn),0.36,-3.15,0.18,-0.56,0.08,0.22,-2.39,1.03
COc1cccc(Nc2c(C(N)=O)cnc3c(C)cc(S(=O)(=O)c4cccc(C(=O)N(C)C)c4)cc23)c1,0.62,-2.14,0.36,-0.04,0.04,0.14,-0.98,-0.26
C[C@H](c1nc2c(cnn2C2CCOCC2)c(=O)[nH]1)N1CC(Oc2ccccc2)C1,0.76,-2.52,0.6,-0.29,3.31,0.49,-1.78,0.73
O=C(c1cc(O)c(O)c([N+](=O)[O-])c1)c1ccccc1F,0.42,-1.18,0.1,0.37,0.05,0.25,-1.23,0.61
CNC[C@@H](O)COc1ccc(Cl)c(-c2nc(-c3c(C)noc3C)c(C)c(N3CC4(CCN(C(=O)OC)CC4)C3)n2)c1,0.37,-2.53,0.32,0.05,-0.26,-2.08,0.12,0.65
Cc1ncsc1-c1ccc(CNC(=O)[C@@H]2C[C@@H](O)CN2C(=O)[C@@H](NC(=O)COCCOCCOCCNC(=O)C[C@@H]2N=C(c3ccc(Cl)cc3)c3c(sc(C)c3C)-n3c(C)nnc32)C(C)(C)C)cc1,0.3,10,-1.76,0.94,0,0,0,0
CS(=O)(=O)N1CCN(C(=O)c2cnc3ccc(F)cc3c2N2CCC(C#N)(c3ccccc3)CC2)CC1,0.43,-2.17,-0.17,0.48,0.47,-0.62,-0.82,0
CCOc1ccc(S(=O)(=O)Nc2ccc(Cl)cc2C#Cc2cnc(C(=O)O)cc2OC)c2ncccc12,0.04,-2.23,-0.26,-7.02,-2.42,-0.03,-2.9,0.7
Cn1cc(-c2ccncc2)c(-c2ccc(OCc3ccc4ccccc4n3)cc2)n1,0.66,-0.49,-0.35,1.79,0,0.13,2.06,0.65
CC(=O)OCCN1C(=O)c2c(C)nc3ccc(S(=O)(=O)N4CCOCC4)cc3c2C1=O,-0.43,-1.49,-0.16,0.13,-0.73,-0.31,-1.13,-1.22
Nc1ccccc1NC(=O)c1ccc(CNc2nccc(-c3cccnc3)n2)cc1,1.28,-1.59,0.7,2.88,0.76,0.18,5.93,-0.03
CC(C)NC(=O)c1ccc(OC(F)F)c(OCC2CC2)c1,0.64,-3.14,0.29,-0.07,-0.46,0.24,-2.33,1.71
O=C(c1ccc2[nH]ccc2c1)N1CCN(S(=O)(=O)c2ccc3[nH]c(=O)oc3c2)CC1,0.69,-2.8,-0.68,0.15,0,0.48,-1.69,-0.16
Oc1nc(-c2ccc(C(F)(F)F)cc2)nc2c1CSCC2,0.58,-2.75,0.01,-0.13,0.44,0.11,-2.41,-0.56
CCc1c(C#N)c(S[C@@H](C(N)=O)c2ccccc2)nc(N(C)C)c1C#N,0.6,-2.37,0.24,-0.69,0.35,0.45,-2.54,0.58
CCCCCCNC(=O)n1cc(F)c(=O)[nH]c1=O,0.09,-1.76,-0.24,-0.3,-0.82,0.03,-1.98,0.05
O=C(c1cccc(-c2ccc(-c3cn(C(=O)N4CCCCC4c4ccccc4)nn3)cc2)c1)N1CCCCC1 (stereo not drawn),1.85,11.3,0.3,0.93,-2.22,1.43,4.6,-0.32
CC(C)C(=O)SCCCCCCC(=O)Nc1nc(-c2ccccc2)cs1,0.63,-1.46,0.18,0.04,1.11,-0.16,-0.57,-0.48
CC(C)(C)OC(=O)Nc1ccc(CNc2nccc(Nc3cc(C(=O)OC(C)(C)C)[nH]n3)n2)cc1,2.57,-0.88,5.67,0.13,0.97,-2.08,26.1,0.26
N#Cc1ccc(Nc2cnccc2SCc2ccccc2C(=O)O)c2ccccc12,0.28,1.65,0.57,-0.12,0,0.32,-0.47,1.31
COC(=O)[C@@H]1CC2=CC(=O)CC[C@]2(C)[C@@]23O[C@@H]2C[C@@]2(C)[C@@H](CC[C@@]24CCC(=O)O4)[C@H]13,0.55,-1.74,-0.21,0.47,-0.8,0.21,-0.81,-0.62
CC(C)(C)OC(=O)NCCCCCN(CCc1ccccc1)C(=O)n1cc(-c2ccc(OC(F)(F)F)cc2)nn1,-0.13,-3.63,0.01,-1.51,-2.3,0.71,-2.16,0.4
O=C(NCCCCCCCCNC(=O)C(Cl)Cl)C(Cl)Cl,0.05,-2.38,-0.1,-0.18,-1.79,-0.02,-1.73,1.02
